Compound activity: PubChem BioAssay, National Center for Advancing Translational Sciences (NCATS)
Sampled rows, rich in hits. Any-hit rate of the full collection: about 2.8%.
PI5P4Ka inh: blocks human PI5P4K alpha kinase activity | AID 652105 | PI5P4Kalpha enzyme, ADP-Glo luminescence, 60 min; hits give low values | 330,000 tested, 1.2% active | max response, %; active means max response of -50% or lower; inconclusive means between -30% and -50%; inactive means -30% or higher; further: value at the top dose of about 77 µM; on the % scale 0 is the no-effect control and ±100 the full control effect
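Controls without substrate or without enzyme flank wells where PI5P4Kalpha converts substrate using 5 microM ATP (final). Incubation lasts 60 minutes at room temperature; ADP formed is read by ADP-Glo luminescence.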
PI4K2A inh: blocks human PI4K2A kinase activity; activity change, negative = inhibition, % at 76.9 µM; Q9BTU6; 420,000 tested, 0.13% active; purified PI4K2A, ADP-Glo luminescence, 1 h; hits give low values; in the data active means activity change below about -50%; inconclusive means mostly about -30% to -49%;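 further: -100% = wells without enzyme as full effect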
Target sequence (Q9BTU6 whole entry, looked up): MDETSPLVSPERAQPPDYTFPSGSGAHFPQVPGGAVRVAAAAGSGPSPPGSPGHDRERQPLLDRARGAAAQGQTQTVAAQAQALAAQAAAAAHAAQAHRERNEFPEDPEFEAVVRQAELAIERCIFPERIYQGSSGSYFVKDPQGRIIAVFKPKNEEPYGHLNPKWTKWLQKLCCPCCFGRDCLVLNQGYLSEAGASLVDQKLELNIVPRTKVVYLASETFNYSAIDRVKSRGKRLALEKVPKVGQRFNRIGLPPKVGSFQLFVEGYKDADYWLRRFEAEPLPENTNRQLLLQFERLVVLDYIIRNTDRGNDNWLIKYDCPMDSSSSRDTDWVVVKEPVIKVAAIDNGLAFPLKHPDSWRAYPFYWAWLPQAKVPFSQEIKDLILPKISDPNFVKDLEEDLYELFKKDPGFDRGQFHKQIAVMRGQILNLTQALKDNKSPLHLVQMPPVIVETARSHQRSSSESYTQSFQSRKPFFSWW
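PI4K2A activity was measured by ADP-Glo luminescence: enzyme (4 ug/mL stock) and phosphatidylinositol (1.2 mM stock) in Tris pH 7.5/MgCl2/EGTA/Triton X-100 buffer were reacted with ATP (300 microM stock) for one hour at ambient temperature.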
POLI inh: blocks human DNA polymerase iota activity | Pol iota fluorescent replication assay, 10 min | Potency, µM (titrated, usually from 115 µM), for the others: at the top dose activity, negative = inhibition, most hits filed as inhibitors | 390,000 tested, 1% active | Q9UNA4; further: potency means the concentration at half of the fitted maximal effect
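Fluorescent replication assay read twice, at 0 min and 10 min after adding 50 nM (final) substrate. Enzyme (10 nM) and compounds were first incubated 15 min at room temperature; enzyme-free buffer wells were negative controls.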
POLH inh: blocks human DNA polymerase eta activity. recombinant Pol eta, fluorescent DNA replication assay. Potency, µM (series often up to 114 µM), inactives show at the top dose activity change, negative = inhibition, most hits filed as inhibitors. 390,000 tested, 1.2% active; further: potency means the concentration at half of the fitted maximal effect; on the % scale 0 is the no-effect control and ±100 the full control effect
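Pol eta at 10 nM preincubated with compounds 15 min at room temperature; reaction started with fluorescent substrate (50 nM final) and read kinetically at 0 and 10 min.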
Pol beta inh: DNA polymerase beta (human) inhibition; Pol beta primer extension/strand displacement, fluorescence kinetic; P06746; Potency, µM (highest dose often 114 µM), inactives show at the top dose activity change, negative = inhibition, most hits filed as inhibitors; AID 485314; 340,000 tested, 1.3% active; further: potency means the concentration at half of the fitted maximal effect; on the % scale 0 is the no-effect control and ±100 the full control effect
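Kinetic readout of DNA synthesis with strand displacement by Pol beta. Compound and 10 nM enzyme sit 15 min at room temperature; 50 nM substrate starts the reaction, read immediately and at 10 min.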
Pol kappa inh: blocks human DNA polymerase kappa activity. AID 588579. 400,000 tested, 0.53% active. purified Pol kappa, fluorescent DNA synthesis assay, 10 min. Potency, µM (top dose mostly 107 µM), for the others: at the top dose activity, negative = inhibition, hits mostly inhibitors. Q9UBT6; further: potency means the concentration at half of the fitted maximal effect; on the % scale 0 is the no-effect control and ±100 the full control effect
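10 nM Pol kappa preincubated 15 min at room temperature with compounds, then reaction started with substrate at 50 nM final. Fluorescence read kinetically at 0 and 10 min; buffer-only wells served as negative control.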
Starred values were filed as active, the others as inactive; ? = inconclusive; . = no result given; [ ] = remark or other dose. Unless noted, the call rests on the fitted dose curve; in most records, active means well fitted inhibition curve with a large enough effect; inconclusive means small, poorly fitted or top-dose-only effect, or another doubt; inactive means no such curve, though single readings can be large or run the other way.

SMILES	PI5P4Ka inh	PI4K2A inh	POLI inh	POLH inh	Pol beta inh	Pol kappa inh
O=c1[nH]c(=O)n(Cc2ccco2)c(O)c1C=NCc1ccco1	.	-3	40µM*	89µM*	?	-28%
COc1ccc(OC)c(NC(=O)Cn2cc(C(=O)c3ccccc3)c3ccccc32)c1	.	2	4%	-21%	1%	-26%
COc1cccc(NC(=O)c2ccc3c(=O)n4nc(Nc5ccccc5OC)sc4nc3c2)c1	.	0	?	?	-3%	3%
COc1cc2c(cc1OC)[C@@H]1C(=O)c3ccc(OC)c(CC=C(C)C)c3OC1CO2 (stereo partly specified)	.	.	.	.	.	-17%[60.1 µM]
COc1cccc(C(=O)CCN[C@@H](C)[C@H](O)c2ccccc2)c1	.	5	.	.	.	.
CN1C(=O)[C@]23CC4=CC=C[C@H](O)[C@H]4N2C(=O)[C@@]1(CO)SS3	.	.	.	.	.	3%[60.1 µM]
COc1cc(/C=C2/C(=O)NC(=O)N(c3ccc(C)cc3)C2=O)cc(OC)c1OC	-11	-8	69%	-14%	-23%	-14%
O=c1c2ccccc2nc(/C=C/c2ccccc2)n1-c1ccc(O)cc1	-3	0	50%	-11%	12%	-5%
COCCCn1c(N)c(C(=O)Nc2ccccc2)c2nc3ccccc3nc21	42	?	14µM*	-18%	4%	-5%
CN1C(=O)C(=CN2CCN(C(=O)c3ccco3)CC2)C(=O)N(C)C1=S	-18	3	3%	-5%	38%	-2%
CC(C)C[C@H]1C(=O)N2CCC[C@@H]2[C@@]2(O)O[C@](NC(=O)[C@@H]3C=C4c5cccc6[nH]cc(c56)C[C@@H]4N(C)C3)(C(C)C)C(=O)N12	.	.	.	.	.	-18%[12 µM]
CC(=O)O[C@H]1CC[C@H]2[C@@H]3CCC4=CC(=O)CCC4=C3C=C[C@]12C	.	.	.	.	.	7%[19.4 µM]
COc1ccc(-n2c(O)c(/C=C3\C=Nc4ccc(Br)cc43)c(=O)[nH]c2=O)c(OC)c1	?	-18	?	79µM*	20%	-15%
Cc1cc(C)cc(Oc2nc3ccccn3c(=O)c2/C=C(\C#N)c2nc3ccccc3s2)c1	.	0	24%	?	?	-4%
CN1C(=O)C(=Cc2ccccc2Oc2ccc(Cl)c(F)c2)C(=O)N(C)C1=O	-52*	-15	-4%	?	19%	-17%
CCC1(CCCC(=O)c2ccc(F)cc2)C(=O)NC(=S)NC1=O	3	-2	34%	-19%	26%	-19%
CCN(CC)CCN=Cc1c(O)n(Cc2ccco2)c(=O)[nH]c1=O	0	-2	7%	0%	21%	-7%
COc1cc2c3c(c1OC)Oc1ccc(cc1)C[C@H]1c4c(cc(OC)c(OC)c4Oc4ccc(cc4)C[C@@H]3N(C)CC2)CCN1C	-92*	0	35%	-23%	.	7%
C=CCNC(=S)/N=C/c1c(O)[nH]c(=O)[nH]c1=O	-52*	-21	7%	4%	0%	-25%
O=[N+]([O-])c1ccc(N2CC2)c([N+](=O)[O-])c1	-2	8	7%	-8%	.	-3%
O=C1NC(=S)SC1=Cc1ccc(N(CCCl)CCCl)cc1	-72*	-9	16µM*	79µM*	.	?
Cc1[nH]n(-c2ccccc2)c(=O)c1C(c1ccc([N+](=O)[O-])cc1)c1c(C)[nH]n(-c2ccccc2)c1=O	-14	?	0.71µM*	-6%	7%	-3%
Cc1cc(C=C2C(=O)NC(=S)NC2=O)c(C)n1-c1ccc2c(c1)OCO2	-72*	-25	20µM*	20µM*	89µM*	79µM*
N#Cc1c(/N=C/C2C(=O)NC(=S)NC2=O)sc2c1CCCC2	-55*	-15	-2%	-3%	-4%	-15%
C#CCOCCOCCOCCNc1nc(N2CCN(C(=O)CCCCCCCCCCNC(=O)[C@H]([C@@H](C)CC)n3cc(CCCCN=C(N)N)nn3)CC2)nc(N2CCN(C(=O)CCCCCCCCCCNC(=O)[C@H](CO)n3cc(CCCCCN)nn3)CC2)n1	?	3	?	79µM*	.	12%
SMILES	PI5P4Ka inh	PI4K2A inh	POLI inh	POLH inh	Pol beta inh	Pol kappa inh
C=CCc1cc(C=C2C(=O)NC(=O)NC2=O)cc(OC)c1OCc1ccc(C(=O)O)cc1	-62*	?	?	50µM*	?	-20%
CCN1CCCC1CNC(=O)C(O)(c1ccccc1)c1ccccc1 (stereo unspecified)	.	4	.	.	.	.
CCN(CC1CCCN(CCc2cccc(OC)c2)C1)C(=O)c1ccc(COC)o1 (stereo unspecified)	4	0	61%	-16%	6%	1%
Clc1ccccc1N1CCNCC1	.	3	.	.	.	.
CCS(=O)(=O)N1N=C(c2cccc(NS(C)(=O)=O)c2)CC1c1ccccc1 (stereo unspecified)	5	1	34%	45µM*	32µM*	-2%
O=C1NC(=O)C(=Cc2csc3ccccc23)C(=O)N1	-73*	?	?	8%	11%	-3%
Cc1ccc(NC(=O)C2CCCN(c3ncnc4onc(C)c34)C2)c(Cl)c1 (stereo unspecified)	.	0	31%	-16%	-15%	4%
C[C@H](N)[C@H](O)c1ccc(O)c(O)c1	.	-22	.	.	.	0.75µM*
O=[N+]([O-])c1cc(-c2ccc([As](=O)(O)O)cc2)ccc1[As](=O)(O)O	.	.	.	.	20µM*	.
CN1CCc2cc(O)cc3c2[C@H]1Cc1ccc(O)c(O)c1-3	-52*	-10	-20%	5%	.	-6%[60.1 µM]
CC1=NN(c2ccccc2)C(=O)C1/C=C1\C(=O)NC(=O)N(c2cc(C)cc(C)c2)C1=O (stereo unspecified)	-10	-27	?	-11%	-8%	-5%
Cc1cc(/C=C2/C(=O)NC(=O)N(C)C2=O)c(C)n1-c1ccccc1	7	-11	-20%	-9%	-2%	10%
O=C(O)Cn1cc(/C=C2\C(=O)NC(=O)N(c3ccc(Br)cc3)C2=O)c2ccccc21	-26	-13	32µM*	?	22%	-17%
COC(=O)C1=Nc2ccccc2/C1=C\c1c(O)n(-c2cc(OC)ccc2OC)c(=O)[nH]c1=O	-66*	-3	-8%	?	-21%	-20%
COC[C@H]1OC(=O)c2coc3c2[C@@]1(C)C1=C(C3=O)[C@H]2CCC(=O)[C@@]2(C)C[C@H]1OC(C)=O	.	.	.	.	.	-14%[19.4 µM]
COc1ccc(NC(=O)Cn2c3ccccc3c3nc4n(c(=O)c32)CCS4)cc1	4	-11	82%	-21%	11%	-9%
Cc1c(O)c(O)cc2c1CC=C1[C@]3(C)CC[C@]4(C)CC[C@@](C)(C(=O)O)CC4[C@]3(C)CC[C@]12C (stereo partly specified)	.	.	.	.	.	-6%[60.1 µM]
CCOc1ccc(N2C(=O)/C(=C\c3cccs3)C(=O)NC2=S)cc1	-64*	-26	18µM*	-15%	?	-9%
CN(C)C1C(=O)C(C(N)=O)=C(O)C2(O)C(=O)C3=C(O)c4c(O)cccc4C(C)(O)C3CC12 (stereo unspecified)	-9	-8	?	-7%	3.2µM*	?
